# The list is not random: actives were taken first. Their share in the collection is about 2.7%.
# EWS-Fli block = EWS/Fli transcriptional activity inhibition; A673 NR0B1-luciferase reporter, viability-normalised; AID 651661; hit rate 0.67% among 350,000; inhibition, % at 12.6 µM;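 active = mean inhibition of at least 50% after viability correction, with every replicate also passing that limit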;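 also: firefly luciferase signal divided by Alamar Blue viability fluorescence both relative to DMSO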
# Env fusion inh = HIV envelope-mediated fusion inhibition; HeLa-JRFL Env/CEM21 cell fusion, luciferase; inhibition, % at 12.3 µM; hit rate 1.1% among 360,000;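 active = mean replicate inhibition score of at least 50 and every replicate individually at or above 50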;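 also: 0% = plate neutral controls and 100% = maraviroc near 300 nM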
# PGC1a acetyl inh = modulators of PGC1a acetylation. U2OS PGC1a acetylation, AlphaScreen anti-acetyl-lysine; with virally co-expressed GCN5 acetyltransferase. inhibition, % at 15.6 µM. hit rate 0.17% among 350,000;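 active = every replicate shows inhibition of at least 40%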;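 also: 0% = neutral control wells and 100% = positive control wells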
# F508del corr = CFTR F508del correction in bronchial cells. CFBE cells, YFP halide quenching; stimulated with forskolin plus potentiator P3; % fluorescence drop versus neutral controls. activity (quench increase), % at 7.58 µM. hit rate 0.36% among 350,000. AID 720511;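 active = mean added fluorescence quench of at least 8% versus neutral control, with both replicates also reaching 8%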;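 also: cells transiently co-express mutant CFTR-F508del with the halide-sensitive YFP; corrector assay measuring rescue of mutant channel to the surface after 24 h compound exposure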
# INS-1E GSIS act = primary screen for activators of insulin secretion dependent on glucose, INS-1E cells, GLuc reporter luminescence | activation, % at 16.6 µM | AID 743287 | INS-1E GLuc reporter insulin secretion, 2-3 h | hit rate 0.61% among 370,000;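 active = lowest replicate activation of at least 40%, so every replicate reaches that level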;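 also: 0% = median of neutral control wells and 100% = median of IBMX positive control wells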
# PAX8 reporter = lowers PAX8-driven luciferase in RMG-I cells; RMG-I TPO-luciferase reporter, SteadyGlo, 24 h; inhibition, % at 12.6 µM; hit rate 1.2% among 360,000;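 active = mean replicate inhibition at least 60% with every replicate also reaching 60%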;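 also: luciferase light reporting Pax8 driven TPO promoter activity; plate controls were median of neutral control wells for no effect and mitoxantrone controls for full effect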
# Numbers without * were called inactive; ? = inconclusive; nt = no result shown; ! = not confirmed by another sample; [ ] = dose if it differs, or a comment.
SMILES,EWS-Fli block,Env fusion inh,PGC1a acetyl inh,F508del corr,INS-1E GSIS act,PAX8 reporter
CCOc1ccc(/C=C2\SC(=S)N(NS(=O)(=O)c3ccc(C)cc3)C2=O)cc1OC,-4,-4,14,1,42*,-18
Cc1nn(-c2ccccc2)c(N2CCCC2)c1/C=N/NC(=S)Nc1ccccc1C(F)(F)F,15,11,nt,3,nt,9
COCc1[nH]nc2c1C(c1ccc(F)cc1)N(Cc1ccccc1)C2=O (configuration not stated),-1,77*,nt,2,16,24
CCS(=O)(=O)N1[C@H](C#N)[C@@H](c2ccc(C3=CCCCC3)cc2)[C@H]1CO,-1,nt,-1,2,2,nt
CNc1nc(Nc2ccccc2)nc(OCC(F)(F)F)n1,-5,-5,nt,4,76*,-21
CCNC(=O)C[C@H]1CC[C@H]2[C@H](COc3ccc(NC(=O)c4cccc(OC)c4)cc3C(=O)N2C)O1,-3,18[16.7 µM],2,0,17,-15
Cc1cc(C(=O)COC(=O)C2=NNC(=O)CC2)c(C)n1-c1ccccc1,5,nt,37,-2,-14,nt
C[C@@H]1CCCCO[C@@H](CN(C)Cc2ccc(C(F)(F)F)cc2)[C@@H](C)CN([C@@H](C)CO)C(=O)c2cc(NC(=O)c3ccccc3)ccc2O1,-5,20[16.7 µM],31,2,-8,12
COc1ccc(-n2c(=O)c3ccccc3n(CC(=O)NCC3CCCO3)c2=O)cc1 (configuration not stated),1,-1,6,0,-2,-12
Cc1ccc(S(=O)(=O)Nc2cccc3c2O[C@H](CN(C)S(=O)(=O)c2ccc(C)cc2)[C@H](C)CN([C@@H](C)CO)C3=O)cc1,10,nt,6,-2,5,-14
COc1ccc(F)cc1-c1cc(NC=O)c2ncc(-c3cc(OC)c(OC)c(OC)c3)n2c1,60*,-125,5,5,-12,90*
CCN1CCN(CCCNC(=O)c2ccc3c(c2)NC(=O)/C(=C\c2cccc(C)c2)S3)CC1,60*,12,nt,4,7,3
CC1=NS(=O)(=O)NC(C)(C)C1,0,-6,nt,2,53*,-11
COc1ccc2c3c(n(C)c2c1)[C@@H](CO)N(C(=O)Nc1ccc(F)cc1)CC31CCN(Cc2cccnc2)CC1,-5,nt,-10,2,-23,nt
COc1ccccc1-c1cc2nc(-c3ccccc3)cc(N3CCN(C(=O)c4ccco4)CC3)n2n1,-24,-8,6,-1,-4,86*
CCNC(=O)C[C@@H]1CC[C@@H]2[C@@H](COc3ccc(NC(=O)Nc4cccc(Cl)c4)cc3C(=O)N2C)O1,-1,22[16.7 µM],2,1,0,5
Cc1ccc(N=C2N=C(N)c3ccccc32)c(C)c1,nt,nt,13,nt,nt,nt
COc1cc(NC(=O)c2ccc(N)nc2)cc(C(=O)Nc2cccc(C(F)(F)F)c2)c1,-37,nt,-9,-2,-4,29
C(=C\c1ccc(C2[C@@H]3CN(Cc4ccc5c(c4)OCO5)C[C@H]2N3)cc1)/c1ccccc1 (some centres not stated),-11,nt,-10,1,-6,81*!
C[C@@H]1CCCCO[C@H](CN(C)S(=O)(=O)c2cccs2)[C@@H](C)CN([C@@H](C)CO)C(=O)c2cc(NC(=O)Nc3ccc(C(F)(F)F)cc3)ccc2O1,15,-4[16.7 µM],15,3,-18,75*
COC(=O)[C@@]12CCCCN1[C@H](c1ccc(-c3ccc(Cl)c(Cl)c3)cc1)[C@H]1C(=O)N(C)C(=O)[C@H]12,0,17,2,3,-9,-11
N=C1/C(=C/c2cccn2CCOc2ccccc2)C(=O)N=C2SC=C(c3ccccc3)N12,13,19,-8,13*,nt,21
C=CCn1c(SC(C)C(=O)NCc2ccc3c(c2)OCO3)nc2scc(-c3ccccc3)c2c1=O (configuration not stated),nt,119*,-13,nt,-34,nt
C#CC[N+](C)(C)CCCCCCCCCCCC,-2,26,nt,nt,nt,87*
Cc1ccc(C(=O)N2CCN(c3ncccn3)CC2)cc1,2,-1,80*,-2,13,-9
SMILES,EWS-Fli block,Env fusion inh,PGC1a acetyl inh,F508del corr,INS-1E GSIS act,PAX8 reporter
COc1ccc2c(/C=C/c3cc[n+](C)cc3)c[nH]c2c1,33,47,3,-4,-24,37
C[C@@H]1CN([C@H](C)CO)C(=O)Cc2cc(NC(=O)CCCCCC(=O)Nc3ccccc3N)ccc2O[C@@H]1CN(C)Cc1ccc(Oc2ccccc2)cc1,20,56*[16.7 µM],2,0,8,?
O=S(Cc1ccc(Br)cc1)Cc1nnc(SCc2ccc(Cl)cc2)n1-c1ccccc1 (configuration not stated),nt,65*,8,nt,nt,nt
COc1ccc(C(=O)Nc2ccc(NC(=O)c3cccs3)cc2)cc1[N+](=O)[O-],0,-7,nt,-1,-11,1
Cc1cc(C)nc(NC(N)=NCCc2c[nH]c3ccccc23)n1,6,-2,1,3,45*,21
COc1ccc(-c2cc(C(=O)Nc3cc(OC)cc(C(=O)Nc4cccc(C(F)(F)F)c4)c3)[nH]n2)cc1,2,16,nt,6,-9,72*!
C[C@@H]1CN([C@@H](C)CO)C(=O)c2cc(NC(=O)Nc3ccccc3)ccc2O[C@@H]1CN(C)S(=O)(=O)c1ccccc1,6,-28[16.7 µM],-9,1,-8,22
CN1c2ccc(C3=CCCCC3)cc2[C@@H]2[C@@H](CCN2S(=O)(=O)c2ccccc2)[C@@H]1CO,-5,nt,-9,1,0,2
Cc1cccc2cc3c(N)c(C#N)sc3nc12,nt,91*,4,nt,nt,nt
COc1ccc(NC(=O)N(C)C[C@H]2Oc3cc(Br)ccc3S(=O)(=O)N([C@H](C)CO)C[C@@H]2C)cc1,-7,2[16.7 µM],-4,2,-20,-4
CC(C)NC(=O)N(C)C[C@H]1Oc2ccc(NC(=O)Nc3ccc(C(F)(F)F)cc3)cc2C(=O)N([C@H](C)CO)C[C@H]1C,4,2[16.7 µM],-3,0,-5,35
CC(=O)N[C@@H]1CC[C@H](CC(=O)NCC2CCCCC2)O[C@@H]1CO,0,-8[16.7 µM],7,0,13,-9
NS(=O)(=O)c1ccc(NC(=O)COC(=O)c2cn(-c3ccccc3)nc2-c2ccc(F)cc2)cc1,nt,-7,nt,nt,65*,-18
COc1ccc(S(=O)(=O)/N=C2/C=CC(=O)C(C)=C2C)cc1,nt,nt,2,nt,nt,nt
O=C(Nc1ccc(F)cc1)N1CCCCN2[C@H](CO)[C@H](c3ccc(-c4cccc(F)c4)cc3)[C@H]2C1,30,nt,-6,7,-21,33
O=C(Cn1cc(C(F)(F)F)ccc1=O)Nc1ccc2c(c1)OCO2,0,24,1,7,nt,95*
CN(C)C(=O)C[C@H]1C=C[C@@H](NS(=O)(=O)c2ccccc2)[C@@H](CO)O1,-5,-17[16.7 µM],-15,-1,11,-8
COc1ccc(C#Cc2ccc([C@H]3[C@@H](CO)N4CCCCN(C(=O)Nc5cccc(F)c5)C[C@@H]34)cc2)cc1,5,nt,8,1,5,15
CN(C)C(=O)C[C@H]1C[C@H]2c3cc(NC(=O)C4CCC4)ccc3O[C@H]2[C@H](CO)O1,6,-7[16.7 µM],27,-5,-8,-6
